TDP1 cell CPT = qHTS for Inhibitors of human tyrosyl-DNA phosphodiesterase 1 (TDP1): qHTS in cells in presence of CPT; chicken DT40 Tdp1-/-;hTDP1 cells + 20 nM CPT, ATP luminescence, 48 h; Potency, µM (doses to about 46.2 µM), most hits filed as inhibitors; 420,000 tested, 12% active; also: nearly all actives have a fitted effect of over 55% in size
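Chicken DT40 Tdp1-/- cells stably complemented with human TDP1 were seeded at 400 cells/well in medium containing 20 nM camptothecin, exposed to pin-transferred compounds, and grown at 37 °C for at least 48 hr. Viability was read as ATP luminescence.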
HT1080 IDH1KD tx = qHTS for induction of synthetic lethality in tumor cells producing 2HG: qHTS for the HT-1080-IDH1KD cell line | HT-1080 IDH1 knockdown viability, ATP luminescence, 48 h | Potency, µM (doses to about 46.1 µM), hits mostly cytotoxic | 360,000 tested, 2% active
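% activity derives from luminescence (CellTiter-Glo), normalised to DMSO and no-cell wells. HT-1080-IDH1KD cells, 750/well, had 48 h compound exposure at 37 °C.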
TDP1 cell noCPT = qHTS for Inhibitors of human tyrosyl-DNA phosphodiesterase 1 (TDP1): qHTS in cells in absence of CPT; DT40 Tdp1-/- hTDP1 cells, no CPT, ATP luminescence, 48 h; Potency, µM (highest dose often 46.2 µM), hits mostly inhibitors; 420,000 tested, 15% active; AID 686978, 2013; also: nearly all actives have a fitted effect of over 55% in size
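Cells were dispensed at 400 per well, compounds added by pin tool, plates incubated ≥48 hr at 37 °C, then CellTiter-Glo added for 30 min at room temperature before luminescence reading. Line: DT40 Tdp1-/- complemented with hTDP1; camptothecin omitted.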
IL1B secr inh = qHTS for Inhibitors of Inflammasome Signaling: IL-1-beta AlphaLISA Primary Screen. THP-1 LPS/ATP IL-1B secretion, AlphaLISA, 16 h; active compounds read low. activity change, % at 57.5 µM. 360,000 tested, 4.7% active. AID 743279, 2014; in the data active = activity change below about -50%; inconclusive = mostly about -30% to -49%
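THP-1 cells pretreated 1 hr with compounds (up to 57.5 uM final), then stimulated with LPS (250 ng/mL final) plus ATP (1.25 mM final); secreted IL-1B measured by AlphaLISA after 16 hr, decreased signal indicating inhibition.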
HT1080NT lethal = qHTS for induction of synthetic lethality in tumor cells producing 2HG: qHTS for the HT-1080-NT fibrosarcoma cell line. HT-1080-NT fibrosarcoma viability, CellTiter-Glo ATP luminescence, 48 h. Potency, µM (doses to about 46.1 µM), hits mostly cytotoxic. 360,000 tested, 1.6% active;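 also: NT is the 2HG producing partner of a matched IDH1 knockdown line; nearly all actives have a fitted effect of over 55% in size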
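750 cells/well, RPMI + 5% FBS; 2 h settle, compound pin-transfer, 48 h at 37 degrees C. CellTiter-Glo 10 min RT, luminescence. Normalized to DMSO and media-only wells.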
Large screens that a line does not name were inactive. Sampled rows, rich in hits. Any-hit rate of the full collection: about 19%. Unless noted, calls follow the shape of the dose curve; as a rule, active = well fitted curve in the direction sought with a large enough effect; inconclusive = small, poorly fitted or top-dose-only effect, or another doubt; inactive = no such curve, though single readings can be large; an effect the other way counts as inactive or inconclusive.

CC(C)CCNC(=O)CCc1nnc2n(CCCOC(C)C)c(=O)c3ccccc3n12	TDP1 cell noCPT inconclusive
Cc1ccc2nc(NC(=O)c3cccs3)sc2c1	none
CCCCN(C)S(=O)(=O)c1cc2c3c(c1)CCC(=O)N3CCC2	none
Cn1c(=O)c2c(nc(CN3CCN(Cc4ccccc4)CC3)n2Cc2ccc(F)cc2)n(C)c1=O	TDP1 cell CPT inconclusive, TDP1 cell noCPT inconclusive
COc1cccc(CN2CC(C(=O)N3CCCC3)CCC2=O)c1 (stereo not drawn)	none
CC1=C(C(=O)OC2CCCC2)C(c2c(F)cccc2Cl)CC(=O)N1 (stereo not drawn)	TDP1 cell CPT inconclusive, TDP1 cell noCPT 14.6µM (no result: HT1080 IDH1KD tx, IL1B secr inh, HT1080NT lethal)
CC(Oc1ccc(-c2ccccc2)c(F)c1)c1ccn(S(=O)(=O)c2ccc(Cl)cc2)n1 (stereo not drawn)	TDP1 cell CPT 15µM, TDP1 cell noCPT inconclusive
COc1ccccc1NC(=O)Nc1nc(C(N)Cc2ccc(C(F)(F)F)cc2)cs1 (stereo not drawn)	TDP1 cell CPT 13µM, TDP1 cell noCPT 14.6µM (no result: HT1080 IDH1KD tx, HT1080NT lethal)
CCOC(=O)c1sc(NC(=O)/C=C/c2cnn(CC)c2C)c(C(=O)OCC)c1C	TDP1 cell CPT inconclusive, TDP1 cell noCPT 21µM, IL1B secr inh inconclusive
CCc1nc2c(cnn2-c2ccc(F)cc2)c(=O)n1-c1ccc(N2CCC(C)CC2)cc1	TDP1 cell CPT 16µM, TDP1 cell noCPT 15µM
O=C(c1ccccc1F)N1CCCC(N2CCN(Cc3ccc4c(c3)OCO4)CC2)C1 (stereo not drawn)	TDP1 cell CPT inconclusive, TDP1 cell noCPT inconclusive
O=C(NCc1ccncc1)C1CCN(S(=O)(=O)Cc2ccccc2)CC1	IL1B secr inh -64
CCn1nnnc1SCC(=O)Nc1cc(OC)cc(OC)c1	TDP1 cell CPT 16µM, TDP1 cell noCPT inconclusive
O=C(NP(=O)(N1CCCC1)N1CCCC1)C1=C(N2CCOCC2)/C(=C/c2cccc([N+](=O)[O-])c2)CC1	none
CCOc1ccc(NC(=O)c2sc3nc(C)nc(N4CCOCC4)c3c2C)cc1	TDP1 cell noCPT inconclusive, IL1B secr inh -53
O=C(OCC1CCCO1)c1ccc2c(c1)N(Cc1c(F)cccc1Cl)C(=O)c1ccccc1S2(=O)=O (stereo not drawn)	none (no result: HT1080 IDH1KD tx, IL1B secr inh, HT1080NT lethal)
O=C(COc1cc2oc(=O)c3c(c2cc1Cl)CCC3)NCc1ccccn1	none
CC(=O)CCc1c(C)c2cccc(C)c2[nH]c1=O	TDP1 cell CPT 18.4µM, TDP1 cell noCPT inconclusive, HT1080NT lethal inconclusive
CCOC(=O)c1c(C)n(CCO)c2ccc(O)cc12	none
CCn1c(SCC(=O)NNC(=O)c2ccc(C)cc2)nnc1C(C)C	TDP1 cell CPT inconclusive, TDP1 cell noCPT 10µM
Cc1ccc(S(=O)(=O)N2CCOCC2)cc1NC(=O)C(c1ccc(Cl)cc1)C(C)C (stereo not drawn)	TDP1 cell CPT inconclusive, TDP1 cell noCPT inconclusive, IL1B secr inh -58
CC(C)C(=O)N1CCC1(C)C(=O)Nc1nc2ccccc2[nH]1 (stereo not drawn)	none
CCc1noc(-c2ccc(NCc3ccccc3)c([N+](=O)[O-])c2)n1	TDP1 cell CPT 23.1µM, TDP1 cell noCPT 18.4µM (no result: HT1080 IDH1KD tx, IL1B secr inh, HT1080NT lethal)
O=S(=O)(c1ccccc1)N1CCN(S(=O)(=O)c2ccc(F)cc2)CC1	none
COc1cc(C(O)c2nc(-c3cncnc3)cs2)ccc1F (stereo not drawn)	none
COc1cccc(CC(=O)OCC(=O)N(C)CC(=O)Nc2ccccc2Cl)c1	none
CSc1ccc(C(=O)C2CCCN(C(=O)c3cc(C)n(C)n3)C2)cc1 (stereo not drawn)	TDP1 cell CPT inconclusive, TDP1 cell noCPT inconclusive
CCOc1ccc(NC(=O)c2ccc3c(=O)n4c(nc3c2)CCCCC4)cc1	TDP1 cell CPT inconclusive, TDP1 cell noCPT inconclusive
Cc1c(C(=O)c2ccccc2)c2ccccn2c1CCC#N	none
COC(=O)[C@@H]1C[C@@]2(O)[C@@H](O)[C@@H](O)[C@@H](O)C[C@H]2N1Cc1ccc(Cl)cc1	none
CCN(C(=O)COC(=O)CCC(=O)c1cccs1)c1ccccc1	none
